PubChem BioAssay (NCI)
Compounds without any hit were thinned out: in the full panel of roughly 79,000, 15% have a hit. Calls of active or inactive are those of the source. Cut-off read from the data, not from the text of the source: active = growth inhibition above about 70%; inactive = the rest.

How the values were obtained:
[1] = NCI Yeast Anticancer Drug Screen. Data for the rad14 strain (AID 159);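 note: 0% = growth of vehicle-treated control cultures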; conditions: S. cerevisiae rad14 strain growth inhibition, hits give high values
Method in brief: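 Here, inhibition of yeast growth was measured after compound exposure, using a strain with a genetic defect in DNA damage repair and vehicle-treated cultures as the reference.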

[2] = NCI Yeast Anticancer Drug Screen. Data for the sgs1 mgt1 strain (AID 161);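 note: 0% = growth of cultures given vehicle only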; conditions: S. cerevisiae sgs1 mgt1 strain, hits give high values
Method in brief: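 Read-out: growth inhibition vs vehicle controls. Cells: mutant yeast strain deficient in DNA damage repair.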

[3] = NCI Yeast Anticancer Drug Screen. Data for the CLN2oe strain (AID 163);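 note: 0% = growth of vehicle-only control cultures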; conditions: S. cerevisiae CLN2oe strain, hits give high values
Method in brief: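 First, the altered yeast strain was treated with each compound; second, its growth was measured; finally, inhibition was derived by comparison with vehicle controls.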

[4] = NCI Yeast Anticancer Drug Screen. Data for the cln2 rad14 strain (AID 165);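 note: 0% = growth equal to vehicle treated cultures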; conditions: S. cerevisiae cln2 rad14 strain, hits give high values
Method in brief: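 Test compounds were added to cln2 rad14 yeast cultures; inhibition of growth was then determined by comparison with vehicle treatment.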

[5] = NCI Yeast Anticancer Drug Screen. Data for the bub3 strain (AID 167); conditions: S. cerevisiae bub3 mutant strain, hits give high values
Method in brief: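 Whole-cell yeast assay. The mutant strain was incubated with compounds, and growth inhibition was determined by comparison with vehicle-treated cells.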

[6] = NCI Yeast Anticancer Drug Screen. Data for the wt2 strain (AID 169);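 note: 0% = growth of vehicle-treated yeast cultures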; conditions: S. cerevisiae wt2 strain growth inhibition, hits give high values
Method in brief: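 The panel's yeast strains carry defined changes in DNA repair or cell cycle genes. Each strain is grown with compound, and growth loss is scored relative to vehicle.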

[7] = NCI Yeast Anticancer Drug Screen. Data for the mlh1 strain (AID 171);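 note: 0% = growth of vehicle-treated control cultures of the same strain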; conditions: S. cerevisiae mlh1 strain growth inhibition, hits give high values
Method in brief: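 Inhibition values reflect reduced yeast growth in the presence of compound, referenced to vehicle controls, using a strain chosen for its alteration in DNA repair or cell cycle control.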

[8] = NCI Yeast Anticancer Drug Screen. Data for the sgs1 strain (AID 173);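 note: 0% = growth of vehicle-only control cultures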; conditions: S. cerevisiae sgs1 mutant, hits give high values
Method in brief: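 Vehicle-treated cultures served as reference for growth inhibition of a yeast strain altered in DNA damage repair or cell cycle control after compound exposure.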

[9] = NCI Yeast Anticancer Drug Screen. Data for the mlh1 rad18 strain (AID 175); conditions: S. cerevisiae mlh1 rad18 strain growth inhibition, hits give high values
Method in brief: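 Inhibition values reflect reduced growth of mutant yeast versus vehicle-treated controls following compound exposure; the mutations affect DNA damage repair.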

[10] = NCI Yeast Anticancer Drug Screen. Data for the rad18 strain (AID 177); conditions: S. cerevisiae rad18 mutant growth inhibition, hits give high values
Method in brief: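 Steps: expose repair-mutant yeast to compound; measure growth; express as inhibition relative to vehicle control.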

[11] = NCI Yeast Anticancer Drug Screen. Data for the rad50EPP+ strain (AID 151);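 note: 0% = growth of vehicle-treated control cultures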; conditions: S. cerevisiae rad50 mutant strain, hits give high values
Method in brief: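 Genetically defined yeast (rad50EPP+, DNA damage repair alteration) is grown with compound, and inhibition of growth is expressed relative to vehicle-treated controls.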

[12] = NCI Yeast Anticancer Drug Screen. Data for the rad50 strain (AID 155);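 note: 0% = growth of vehicle-only cultures of the same strain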; conditions: S. cerevisiae rad50 strain growth inhibition, hits give high values
Method in brief: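 Growth of the mutant yeast was measured after compound exposure and referenced to vehicle-treated cultures.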

[13] = NCI Yeast Anticancer Drug Screen. Data for the mec2-1 strain (AID 157); conditions: S. cerevisiae mec2-1 strain, hits give high values
Method in brief: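 Each compound was tested on mec2-1 yeast, a strain altered in DNA damage repair or cell cycle control. Growth inhibition is reported relative to vehicle.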

[14] = NCI Yeast Anticancer Drug Screen. Data for the rad52 strain (AID 147);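 note: 0% = growth of vehicle-treated control cultures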; conditions: S. cerevisiae rad52 mutant growth inhibition, hits give high values
Method in brief: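 Inhibition of yeast growth, referenced to vehicle controls, was the measured output for a strain with defective DNA damage repair.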

[15] = NCI Yeast Anticancer Drug Screen. Data for the mgt1 strain (AID 153); conditions: S. cerevisiae mgt1 mutant growth inhibition, hits give high values
Method in brief: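 In the mgt1 strain, test compounds were added and growth inhibition was determined relative to vehicle-treated controls.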

[16] = at 5.0 µM (retest, dose inferred, filed as 0.5)
[17] = at 50.0 µM (retest, dose inferred, filed as 5.0)

Measured: growth inhibition

c1ccc(N2N=C3N(c4ccccc4)C2N3c2ccccc2)cc1
active: [1]; at 100.0 µM 92% | [2]; at 50.0 µM 81% | [3]; at 100.0 µM 92% | [4]; [17] 75% | [5]; at 33.0 µM 80% | [5]; [17] 81% | [5]; at 50.0 µM 82.5% | [5]; at 100.0 µM 92% | [6]; at 100.0 µM 94% | [7]; at 100.0 µM 93% | [8]; at 100.0 µM 93% | [9]; [17] 99% | [9]; at 50.0 µM 77.5% | [10]; at 100.0 µM 94%
inactive: [2]; [16] -16% | [2]; [17] 57% | [3]; at 1.2 µM -12% | [3]; at 3.7 µM -7% | [3]; at 11.0 µM -10% | [3]; at 33.0 µM 51% | [4]; [16] 28% | [4]; at 50.0 µM 59.5% | [5]; at 1.2 µM -6% | [5]; at 3.7 µM -1% | [5]; [16] 28% | [5]; at 11.0 µM 29% | [6]; at 1.2 µM -17% | [6]; at 3.7 µM -7% | [6]; at 11.0 µM 1% | [6]; at 33.0 µM 44% | [7]; at 1.2 µM -28% | [7]; at 3.7 µM -22% | [7]; at 11.0 µM -7% | [7]; at 33.0 µM 37% | [8]; at 1.2 µM 2% | [8]; at 3.7 µM -29% | [8]; at 11.0 µM 2% | [8]; at 33.0 µM 41% | [9]; [16] 38% | [10]; at 1.2 µM 12% | [10]; at 3.7 µM 10% | [10]; at 11.0 µM -3% | [10]; at 33.0 µM 60%

O=c1ccc(N=Nc2ccccc2)ccc1O
inactive: [11]; at 1.2 µM -8% | [11]; at 3.7 µM 11% | [12]; at 1.2 µM 18% | [12]; [16] 34% | [13]; at 1.2 µM -1% | [13]; at 3.7 µM 37% | [13]; [16] 28% | [1]; at 1.2 µM 1% | [2]; [16] 44% | [3]; at 1.2 µM -6% | [3]; at 3.7 µM 33% | [4]; [16] -3% | [5]; at 1.2 µM 10% | [5]; [16] 22% | [6]; at 1.2 µM 31% | [7]; at 1.2 µM 10% | [8]; at 1.2 µM 4% | [8]; at 3.7 µM 62% | [9]; [16] 59% | [10]; at 1.2 µM 9% | [10]; at 3.7 µM 64%
active: [11]; at 11.0 µM 88% | [11]; at 33.0 µM 98% | [11]; at 100.0 µM 97% | [12]; at 3.7 µM 87% | [12]; at 11.0 µM 97% | [12]; at 33.0 µM 99% | [12]; [17] 99% | [12]; at 50.0 µM 98.7% | [12]; at 100.0 µM 98% | [13]; at 11.0 µM 93% | [13]; at 33.0 µM 99% | [13]; [17] 99% | [13]; at 50.0 µM 98.7% | [13]; at 100.0 µM 98% | [1]; at 3.7 µM 91% | [1]; at 11.0 µM 98% | [1]; at 33.0 µM 99% | [1]; at 100.0 µM 99% | [2]; [17] 99% | [2]; at 50.0 µM 98.7% | [3]; at 11.0 µM 93% | [3]; at 33.0 µM 98% | [3]; at 100.0 µM 97% | [4]; [17] 98% | [4]; at 50.0 µM 98.1% | [5]; at 3.7 µM 77% | [5]; at 11.0 µM 97% | [5]; at 33.0 µM 99% | [5]; [17] 99% | [5]; at 50.0 µM 97.8% | [5]; at 100.0 µM 99% | [6]; at 3.7 µM 87% | [6]; at 11.0 µM 99% | [6]; at 33.0 µM 99% | [6]; at 100.0 µM 98% | [7]; at 3.7 µM 90% | [7]; at 11.0 µM 98% | [7]; at 33.0 µM 99% | [7]; at 100.0 µM 99% | [8]; at 11.0 µM 97% | [8]; at 33.0 µM 99% | [8]; at 100.0 µM 98% | [9]; [17] 99% | [9]; at 50.0 µM 98.8% | [10]; at 11.0 µM 97% | [10]; at 33.0 µM 99% | [10]; at 100.0 µM 98%

O=C(/C=C/c1cccc(Br)c1)c1ccc(Cl)cc1
active: [14]; at 100.0 µM 76% | [15]; at 100.0 µM 70% | [12]; at 50.0 µM 81.9% | [12]; at 100.0 µM 82% | [13]; at 50.0 µM 73% | [5]; [17] 84% | [5]; at 100.0 µM 82% | [6]; at 100.0 µM 72% | [7]; at 100.0 µM 76% | [9]; at 50.0 µM 75.3% | [10]; at 100.0 µM 84%
inactive: [14]; at 1.2 µM -26% | [14]; at 3.7 µM -14% | [14]; at 11.0 µM -6% | [14]; at 33.0 µM 28% | [11]; at 1.2 µM -62% | [11]; at 3.7 µM -22% | [11]; at 11.0 µM -25% | [11]; at 33.0 µM -13% | [11]; at 100.0 µM 2% | [15]; at 1.2 µM -40% | [15]; at 3.7 µM -36% | [15]; at 11.0 µM -13% | [15]; at 33.0 µM 32% | [12]; at 1.2 µM -9% | [12]; at 3.7 µM 0% | [12]; [16] 35% | [12]; at 11.0 µM 27% | [12]; at 33.0 µM 66% | [12]; [17] 47% | [13]; at 1.2 µM -65% | [13]; at 3.7 µM -68% | [13]; [16] 32% | [13]; at 11.0 µM -51% | [13]; at 33.0 µM -18% | [13]; [17] 47% | [13]; at 100.0 µM 53% | [1]; at 1.2 µM -67% | [1]; at 3.7 µM -46% | [1]; at 11.0 µM -49% | [1]; at 33.0 µM -15% | [1]; at 100.0 µM 46% | [2]; [16] 4% | [2]; [17] 60% | [4]; [16] 46% | [4]; [17] 48% | [5]; at 1.2 µM -16% | [5]; at 3.7 µM -7% | [5]; [16] 52% | [5]; at 11.0 µM 38% | [5]; at 33.0 µM 57% | [6]; at 1.2 µM -31% | [6]; at 3.7 µM -28% | [6]; at 11.0 µM -19% | [6]; at 33.0 µM 20% | [7]; at 1.2 µM -30% | [7]; at 3.7 µM -19% | [7]; at 11.0 µM -7% | [7]; at 33.0 µM 19% | [9]; [16] 26% | [9]; [17] 56% | [10]; at 1.2 µM -37% | [10]; at 3.7 µM -13% | [10]; at 11.0 µM 30% | [10]; at 33.0 µM 61%
